PTHR1 agonist: PTHR1 (human) receptor agonism. Q03431. Potency, µM (titrated, usually from 115 µM), without a hit: top-dose activation, actives largely listed as activators. 410,000 tested, 0.075% active. HEK293 GP2 PTHR1 cells, GloSensor cAMP luminescence, 1 h. AID 743266; further: nearly all actives have a fitted effect of over 55% in size
Target sequence (Q03431 whole entry, looked up): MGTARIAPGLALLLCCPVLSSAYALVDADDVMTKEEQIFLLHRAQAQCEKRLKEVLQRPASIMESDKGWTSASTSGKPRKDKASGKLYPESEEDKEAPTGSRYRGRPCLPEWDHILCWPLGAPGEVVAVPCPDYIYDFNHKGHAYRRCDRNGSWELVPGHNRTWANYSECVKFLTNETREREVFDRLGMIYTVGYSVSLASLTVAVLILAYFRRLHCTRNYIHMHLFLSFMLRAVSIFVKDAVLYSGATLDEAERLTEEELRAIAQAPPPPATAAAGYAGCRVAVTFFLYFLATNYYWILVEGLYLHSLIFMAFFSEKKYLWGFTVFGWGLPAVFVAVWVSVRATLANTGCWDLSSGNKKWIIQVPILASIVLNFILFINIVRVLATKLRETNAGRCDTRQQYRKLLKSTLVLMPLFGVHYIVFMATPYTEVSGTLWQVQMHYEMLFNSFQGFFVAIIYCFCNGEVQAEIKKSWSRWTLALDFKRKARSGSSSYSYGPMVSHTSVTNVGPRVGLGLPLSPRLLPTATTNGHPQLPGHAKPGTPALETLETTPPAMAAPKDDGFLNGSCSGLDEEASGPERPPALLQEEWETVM
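HEK-293-derived GP2 cells expressing PTHR1 and a GloSensor cAMP reporter, 3,000/well, plated overnight, given luciferin plus IBMX (each 0.5 mM as added) for 1 h at 37 °C, then compound for 1 h at 37 °C. Luminescence was read after 15 min at room temperature.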
GLP1R cytotox: cytotoxicity in counter-screen for GLP-1R inverse agonists. HEK293 cAMP-luciferase reporter cells, luminescence, 24 h. Potency, µM (top dose mostly 38.3 µM), inactives show at the highest dose activity change, negative = inhibition, most hits filed as inhibitors. 410,000 tested, 0.13% active. AID 624418;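 further: loss of luciferase light is scored as toxicity; on the % scale 0 is the no-effect control and ±100 the full control effect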
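A 23 nL compound transfer followed 12 hours of cell culture at 37 deg C; exposure then lasted 24 hr. Luciferase assay detection reagent was dispensed and plates read for luminescence after a 12 min room-temperature wait.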
GLP-1R inv ag: GLP-1 receptor (human) inverse agonism. P43220. HEK293 GLP-1R CRE-luciferase, luminescence, 24 h; GLP-1R form is constitutively active. Potency, µM (doses to about 38.3 µM), without a hit: at the top dose activity change, negative = inhibition, hits mostly inhibitors. 410,000 tested, 1.6% active. AID 624417; further: on the % scale 0 is the no-effect control and ±100 the full control effect; nearly all actives have a fitted effect of over 55% in size
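HEK293 cells stably co-expressing a cAMP-responsive luciferase reporter and constitutively active GLP-1R were seeded, incubated 12 h, then exposed to compounds for 24 h at 37 C. Luminescence was read 12 min after detection reagent; inverse agonists lower signal.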
GLP1R ag: GLP-1 receptor (human) agonism; Potency, µM (doses to about 45.6 µM), inactives show at the top dose activation, hits mostly activators; HEK293 GLP-1R CRE-luciferase, luminescence, 4-6 h; cells express a hypersensitive GLP-1R form; 380,000 tested, 0.007% active; P43220; AID 624172; further: % of control where 0% means no effect
Numbers without * were called inactive; i = inactive; ? = inconclusive; nt = not tested or not shown; [ ] = remark or other dose. A selection: hits, their analogues and other compounds. The true share with any hit is near 1.7%. The call rests on the fitted dose curve; in most records, active means well fitted curve in the direction sought with a large enough effect; inconclusive means small, poorly fitted or top-dose-only effect, or another doubt; inactive means no such curve, though single readings can be large; an effect the other way counts as inactive or inconclusive. Potency means the concentration at half of the fitted maximal effect.

SMILES | PTHR1 agonist | GLP1R cytotox | GLP-1R inv ag | GLP1R ag
O=C(NC(NC(=S)Nc1ccccc1O)C(Cl)(Cl)Cl)c1ccco1 (stereo not given) | i | -5% | ? | -8%
Cc1ccc(O)c(N=NC2=C(O)CC(C)(C)CC2=O)c1 | -3% | 13µM* | ? | -3%
CCOc1ccc(CCNC(=O)c2nn(C)c3c2CSc2ccc(C)cc2-3)cc1OCC | -36% | 19% | 10µM* | nt
Cc1nn(C(C)(C)C)c(OC(=O)c2ccc3c(c2)OCO3)c1Sc1ccccc1 | -1% | -5% | 4.5µM* | -5%
CCc1nn(CC(=O)N2CCN(c3cccc(C)c3C)CC2)c(=O)c2cc3sccc3n12 | 9% | -4% | -4% | nt
CCOC(=O)c1ccc(N2C(=O)c3n[nH]c(-c4cccs4)c3C2c2cccc(F)c2)cc1 (stereo not given) | -27% | -4% | ? | nt
Cc1cc(NC(=O)c2cc(-c3ccc(Br)cc3)on2)nn1Cc1ccc(Cl)cc1 | -29% | 0% | ? | nt
CCCCCC(=O)Nc1nc(C)c(-c2csc(Nc3cc(OC)ccc3OC)n2)s1 | 45µM* | 1% | -3% | 0%
OC(c1ccccc1)(c1ccc(F)cc1)C(c1ccccc1)N1CCOCC1 (stereo not given) | -16%[57.5 µM] | -32% | 7.9µM* | -12%
COc1cccc(CNC(=O)C(Cc2ccccc2)n2cccc2)c1 (stereo not given) | -1% | 8% | ? | 18%
Cc1cc2c(cc1C)CSC(c1ccccc1OC(=O)C(C)C)SC2 | -14% | -15% | 10µM* | 1%
COc1cc(CNC2CCCC2)cc(Cl)c1OCc1ccc(F)cc1 | 25%[57.5 µM] | ? | 4.5µM* | -3%
COc1ccc(C2c3ccc4ccccc4c3Oc3ncn(CCCN(C)C)c(=N)c32)cc1 (stereo not given) | i | ? | 4.5µM* | 21%
Cc1cc(C(=O)COC(=O)c2cccnc2Cl)c(C)n1C | -56% | 1% | 7.1µM* | -6%
COc1ccc(NC(=S)N=Nc2c(O)[nH]c3ccccc23)cc1 | -23% | 3.2µM* | ? | -4%
Cc1ccc(NC(=O)Nc2cn(CC(C)C)c(=O)c3ccccc23)cc1N(C)C | i | 3% | -13% | 16%
CCOc1ccc2nc(NC(=O)c3ccccc3)sc2c1 | -32% | 1% | ? | nt
O=C(OCc1ccccc1)N(CCF)c1cn(Cc2ccccc2)c(=O)n(Cc2ccccc2)c1=O | -18% | -3% | 10µM* | 18%
CCO[C@H]1OC(C(=O)Nc2ccccc2)=C[C@@H](c2ccc(Br)cc2)[C@@H]1CCCO | i | -17% | ? | -1%
Oc1c(Br)cc(Br)cc1/C=N/NC(=S)N[C@H]1CC2C=CC1C2 (stereo not given in full) | -17% | 21% | 3.5µM* | 0%
CC1CC(C)CN(S(=O)(=O)N2CCCC(C(=O)NCc3ccccc3Cl)C2)C1 (stereo not given) | -28% | 5% | ? | -5%
O=C(C1CN(C(=O)c2cc3cc(Cl)ccc3o2)c2ccccc2O1)N1CCCCC1 (stereo not given) | -42% | -31% | 11µM* | -25%
Fc1ccccc1C1c2cccn2CCN1C(=S)Nc1cccc(Br)c1 (stereo not given) | i | -1% | -8% | -1%
CS(=O)(=O)Cc1ccc(C(=O)N2CCCC2c2cccs2)cc1 (stereo not given) | i | -3% | -1% | 4%
Cc1cc(C)c(CN2C(=O)c3ccccc3S(=O)(=O)c3ccc(C(=O)OCC4CCCO4)cc32)c(C)c1 (stereo not given) | -13% | 12% | -22% | nt
SMILES | PTHR1 agonist | GLP1R cytotox | GLP-1R inv ag | GLP1R ag
CN(C)CC(C(=O)c1ccccc1)c1ccccc1 (stereo not given) | -28% | 8.9µM* | 13% | -42%
COc1ccc(-c2onc(C)c2C)cc1S(=O)(=O)N1c2ccccc2CC1C (stereo not given) | -86% | 0% | 5% | nt
CCc1ccc2oc(C(=O)N(Cc3cccc(Cl)c3)Cc3ccco3)c(C)c2c1 | i | 13% | 8.9µM* | nt
CCC1C(=NO)C(CC)C(c2ccccc2)NC1c1ccccc1 (stereo not given) | -31% | ? | 3.5µM* | 0%
Cc1ccc(NC(=O)c2cnn3c(C(F)F)cc(-c4ccccc4)nc23)cc1F | -7% | 1% | 4% | 0%
CCc1ccc(NC(=O)c2c(Cl)nc(C)c(Cl)c2C)cc1 | -19% | -5% | 4µM* | 8%
O=C(NC1CCCCC1)c1n[nH]c2c1CCCCC2 | -93% | 5% | 2.5µM* | -8%
O=C(Nc1ccc(F)cc1)c1ccc(S(=O)(=O)N2CCCC2)cc1 | -40% | -3% | 3% | 15%
CCCN(C(=O)c1cc2c(=O)n(CC)c3ccccc3c2s1)c1ccccc1F | i | 1% | -26% | -1%
O=C(Nc1ccc(Cl)cc1)N1CCCN(c2ccc(C(F)(F)F)cc2[N+](=O)[O-])CC1 | -24% | ? | 2.8µM* | 1%
CC(C(=O)Nc1cccnc1)c1ccc([N+](=O)[O-])cc1 (stereo not given) | i | 6% | 17% | 9%
Cc1nn(C(C)C(=O)NC2CCCCC2)c(=O)c2c1sc1ccccc12 (stereo not given) | i | 4% | -1% | nt
CC1CCN(S(=O)(=O)N2CCCC(C(=O)NCc3ccccc3Cl)C2)CC1 (stereo not given) | -1% | 10% | 7.1µM* | 6%

Screens: PubChem BioAssay, National Center for Advancing Translational Sciences (NCATS)
